Source: PubChem BioAssay
TDP1 cell noCPT = qHTS for Inhibitors of human tyrosyl-DNA phosphodiesterase 1 (TDP1): qHTS in cells in absence of CPT; DT40 Tdp1-/- hTDP1 cells, no CPT, ATP luminescence, 48 h; Potency, µM (series often up to 46.2 µM), most hits filed as inhibitors; 420,000 compounds, 15% hits; AID 686978, 2013; also: nearly all actives have a fitted effect of over 55% in size
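Luminescent ATP content (CellTiter-Glo) served as the growth readout. Knockout chicken DT40 cells expressing human TDP1 were exposed to compounds without camptothecin for a minimum 48 hr at 37 °C.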
IL1B secr inh = inflammasome signaling inhibition, IL-1 beta readout; THP-1 LPS/ATP IL-1B secretion, AlphaLISA, 16 h; active compounds read low; AID 743279; 360,000 compounds, 4.7% hits; activity change, % at 57.5 µM; in the data active = activity change below about -50%; inconclusive = mostly about -30% to -49%
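THP-1 cells pretreated 1 hr with compounds (up to 57.5 uM final), then stimulated with LPS (250 ng/mL final) plus ATP (1.25 mM final); secreted IL-1B measured by AlphaLISA after 16 hr, decreased signal indicating inhibition.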
VP16 counter = inhibits Gal4-VP16 luciferase reporter, ROR gamma counter-screen; Drosophila S2 Gal4-VP16 UAS-luciferase, luminescence, 20 h; 310,000 compounds, 3.5% hits; Potency, µM (top dose mostly 53.6 µM), most hits filed as inhibitors;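 also: Gal4-VP16 expression switched on by copper sulfate through the metallothionein promoter; nearly all actives have a fitted effect of over 50% in size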
RORgamma inh = inhibitors of mouse ROR gamma transcriptional activity; P51450; Drosophila S2 Gal4-RORgamma UAS-luciferase reporter, 20 h; Potency, µM (series often up to 53.6 µM), hits mostly inhibitors; 310,000 compounds, 5.4% hits; AID 2551; also: nearly all actives have a fitted effect of over 60% in size
Target sequence (P51450 whole entry, looked up, the tested form may be a part): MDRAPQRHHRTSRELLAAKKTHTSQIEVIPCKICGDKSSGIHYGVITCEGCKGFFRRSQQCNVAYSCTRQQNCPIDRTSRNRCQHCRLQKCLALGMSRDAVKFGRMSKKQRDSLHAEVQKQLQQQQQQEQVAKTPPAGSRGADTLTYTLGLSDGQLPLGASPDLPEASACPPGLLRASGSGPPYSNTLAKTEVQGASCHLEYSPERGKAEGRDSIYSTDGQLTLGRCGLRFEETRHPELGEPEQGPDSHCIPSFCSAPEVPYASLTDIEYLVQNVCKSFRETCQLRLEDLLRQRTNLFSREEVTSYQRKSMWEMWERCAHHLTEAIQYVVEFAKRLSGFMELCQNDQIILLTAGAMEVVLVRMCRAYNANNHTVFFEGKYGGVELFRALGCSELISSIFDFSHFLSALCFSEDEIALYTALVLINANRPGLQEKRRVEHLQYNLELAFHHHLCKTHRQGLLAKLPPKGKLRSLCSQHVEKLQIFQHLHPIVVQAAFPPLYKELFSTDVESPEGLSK
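Luminescence from a UAS-regulated Photinus luciferase reporter in stably transfected Drosophila Schneider cells is measured; decreased signal marks ROR gamma inhibition. Fusion expression is induced by 700 uM copper sulfate for 20 hr.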
DT40 TDP1 CPT = DT40-hTDP1 cell growth loss with CPT | chicken DT40 Tdp1-/-;hTDP1 cells + 20 nM CPT, ATP luminescence, 48 h | Potency, µM (doses to about 46.2 µM), usual class: inhibitors | 420,000 compounds, 12% hits | AID 686979; also: nearly all actives have a fitted effect of over 55% in size
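Chicken DT40 Tdp1-/- cells stably complemented with human TDP1 were seeded at 400 cells/well in medium containing 20 nM camptothecin, exposed to pin-transferred compounds, and grown at 37 °C for at least 48 hr. Viability was read as ATP luminescence.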
ELG1 DNA repair = ELG1-dependent DNA repair inhibition; 330,000 compounds, 2.3% hits; Potency, µM (highest dose often 46.1 µM), most hits filed as inhibitors; HEK293T ELG1-luciferase reporter, luminescence, 16 h; DNA damage induced by 5-fluorouridine; AID 504467; also: nearly all actives have a fitted effect of over 55% in size
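HEK293T cells expressing luciferase-tagged ELG1 (2,000/well) received 5-Fluorouridine plus compound or DMSO for 16 hr at 37 °C. Luciferase was read by ONE-Glo luminescence after 30 min at room temperature.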
Of the large screens only hits and unclear results are named; the others gave an inactive call. Compounds with a hit are over-represented: about 21% of the library has one in this group of screens. Unless noted, calls follow the shape of the dose curve; as a rule, active = well fitted curve in the direction sought with a large enough effect; inconclusive = small, poorly fitted or top-dose-only effect, or another doubt; inactive = no such curve, though single readings can be large; an effect the other way counts as inactive or inconclusive.

Cc1ccccc1C(=O)N/N=C/c1ccc(Sc2ccccn2)o1	none
COc1cc(CN2C[C@@H](CO)O[C@@H](n3cnc4c(NC(C)C)ncnc43)C2)cc(OC)c1OC	none (no result: VP16 counter, RORgamma inh, ELG1 DNA repair)
COCCNc1ccc2cc(S(=O)(=O)N3CCCCC3)ccc2n1	TDP1 cell noCPT inconclusive (no result: IL1B secr inh, VP16 counter, RORgamma inh, ELG1 DNA repair)
C=C1C(=O)O[C@H]2[C@H]1[C@@H](O)CC(=C)[C@@H]1CC(=O)[C@@H](C)[C@H]21	TDP1 cell noCPT 6.5µM, IL1B secr inh -92, VP16 counter inconclusive, RORgamma inh 13µM, DT40 TDP1 CPT 5.2µM
CCN1C(=O)/C(=C/c2ccc(N3CCCC3)cc2)NC1=S	TDP1 cell noCPT 23µM, IL1B secr inh -67, RORgamma inh 0.79µM, DT40 TDP1 CPT 23µM, ELG1 DNA repair inconclusive
O=C(N/N=C/c1ccc(O)c2ncccc12)c1cccc(Br)c1	TDP1 cell noCPT 4.6µM, VP16 counter inconclusive, RORgamma inh 16µM, DT40 TDP1 CPT 3.7µM, ELG1 DNA repair inconclusive
Cc1ccccc1NC(=O)c1ccc(CN(c2ccccc2)S(=O)(=O)c2ccccc2)cc1	TDP1 cell noCPT inconclusive, DT40 TDP1 CPT inconclusive, ELG1 DNA repair inconclusive
CNc1ccc(C=C2c3ccccc3-c3ccccc32)cc1	TDP1 cell noCPT 12.6µM, DT40 TDP1 CPT inconclusive (no result: IL1B secr inh, VP16 counter, RORgamma inh, ELG1 DNA repair)
O=C(Oc1cccc2ccccc12)c1ccccc1	TDP1 cell noCPT inconclusive (no result: VP16 counter, RORgamma inh, ELG1 DNA repair)
COc1ccc(C(=O)Nc2ccccc2C(N)=O)cc1	DT40 TDP1 CPT inconclusive, ELG1 DNA repair inconclusive
C=C1c2cc3c(cc2NC(=S)N1Cc1ccccc1)OCO3	TDP1 cell noCPT inconclusive, DT40 TDP1 CPT 16µM (no result: IL1B secr inh)
C=CCn1cc(C(=O)OCC)c(=O)c2ccc(F)cc21	none
CCCOc1ccc(/C=C2\SC(N)=NC2=O)cc1OC	TDP1 cell noCPT inconclusive, ELG1 DNA repair inconclusive
CN1C[C@@H]2C(c3ccc(C(F)(F)F)cc3)C3(c4ccc(C#N)cc4)CC2(C3)[C@H]1c1ccccc1 (stereo partly drawn)	TDP1 cell noCPT 23µM, DT40 TDP1 CPT 10µM, ELG1 DNA repair inconclusive
C[C@]12CCC(=O)C=C1[C@@H]1C[C@@H]1[C@H]1[C@@H]3[C@@H]4C[C@@H]4[C@@]4(CCC(=O)O4)[C@@]3(C)CC[C@@H]12	TDP1 cell noCPT 7.5µM, DT40 TDP1 CPT 8.41µM (no result: IL1B secr inh, VP16 counter, RORgamma inh, ELG1 DNA repair)
COC(=O)c1cc(=O)n(Cc2ccc(F)cc2)c(=NCc2ccc(F)cc2)s1	none
COc1cccc2cc(-c3nc4ccccc4o3)c(=O)oc12	ELG1 DNA repair inconclusive
CN(C)c1ccc(CN(CC2CCCO2)C(=O)c2ccc(Br)cc2)cc1 (stereo not drawn)	DT40 TDP1 CPT inconclusive (no result: IL1B secr inh, VP16 counter, RORgamma inh, ELG1 DNA repair)
COc1ccc(CNC(=O)C2CC(C)=C(C)CC2C(=O)O)cc1OC (stereo not drawn)	TDP1 cell noCPT 1.3µM, DT40 TDP1 CPT 1.3µM
S=C(Nc1ccc(Cl)cc1Cl)NC1CCCCC1	TDP1 cell noCPT inconclusive, VP16 counter 0.89µM, RORgamma inh inconclusive, DT40 TDP1 CPT inconclusive, ELG1 DNA repair inconclusive
COc1ccc(CN(CCC(c2ccco2)C(C)C)C(C)=O)cc1OC (stereo not drawn)	TDP1 cell noCPT inconclusive, RORgamma inh inconclusive, DT40 TDP1 CPT inconclusive, ELG1 DNA repair inconclusive
O=S(=O)(NCC1(N2CCOCC2)CCCCC1)c1ccc(F)c(F)c1F	TDP1 cell noCPT inconclusive, DT40 TDP1 CPT 10µM (no result: VP16 counter, RORgamma inh)
O=C1NN=C2CCCCCCC12 (stereo not drawn)	none (no result: VP16 counter, RORgamma inh, ELG1 DNA repair)
COc1cc(/C=C2/SC(N)=NC2=O)ccc1Oc1ccc([N+](=O)[O-])cc1[N+](=O)[O-]	TDP1 cell noCPT 2.9µM, VP16 counter inconclusive, DT40 TDP1 CPT 3.3µM
CCc1cc(C(c2ccc(OC)c(OC)c2)N2CCOCC2)c(NC(=O)c2ccccc2)s1 (stereo not drawn)	TDP1 cell noCPT 21µM, IL1B secr inh -124, VP16 counter inconclusive, RORgamma inh inconclusive, DT40 TDP1 CPT inconclusive
CCN(CC)C(=O)CSc1nc2cc(OC)c(OC)cc2c(=O)n1Cc1ccc(Cl)cc1	TDP1 cell noCPT 18µM, IL1B secr inh -53, DT40 TDP1 CPT inconclusive, ELG1 DNA repair inconclusive
